About 75 (0.4%) of roughly 17,000 compounds were called active.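 Rule for the calls: active = compounds whose four printed spots each glow above background more than chance allows, each with a p-value under 7%; inactive = the rest.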 For the sample, actives were picked, then their nearest neighbours and some compounds at random.
System: mutant tumor protein p53 (GST-tagged), Homo sapiens
Experiment: binders of human mutant p53, primary screen, biochemical, small molecule microarray, anti-GST fluorescence (AID 624136)
Conditions: small molecule microarray binding

| Structure (SMILES) | outcome |
| --- | --- |
| COc1ccc(S(=O)(=O)Nc2ccc3c(c2)CC(=O)N([C@H](C)CO)C[C@H](C)[C@@H](CN(C)C)O3)cc1 | inactive |
| C[C@@H]1CCCCO[C@H](CN(C)Cc2ccccc2)[C@@H](C)CN([C@H](C)CO)C(=O)c2cc(NS(C)(=O)=O)ccc2O1 | inactive |
| C[C@H]1CN([C@@H](C)CO)C(=O)Cc2cc(NC(=O)Nc3cccc4ccccc34)ccc2O[C@H]1CN(C)CC1CC1 | inactive |
| O=C1O[C@H](c2ccccc2)[C@H](c2ccccc2)N2[C@H]1[C@@H](C(=O)N1CCN(c3ncccn3)CC1)[C@]1(C(=O)Nc3ccccc31)[C@H]2c1ccc(OCCO)cc1 | inactive |
| CC(=O)c1cccc(NC(=O)c2ccc(CNS(=O)(=O)c3ccc(C(C)(C)C)cc3)cc2)c1 | inactive |
| C[C@@H]1CN([C@@H](C)CO)C(=O)c2cc(NC(=O)Nc3ccc4c(c3)OCO4)ccc2O[C@@H](C)CCCCO[C@@H]1CN(C)Cc1ccccc1 | active |
| O=c1cc(CSc2nnnn2-c2ccccc2)[nH]c(=S)[nH]1 | inactive |
| C[C@H]1CN([C@@H](C)CO)C(=O)c2cccc(NC(=O)Nc3ccccc3)c2O[C@@H]1CN(C)S(C)(=O)=O | inactive |
| COc1cc(C(C)=O)ccc1OCC(O)Cn1nc(C)cc1C (centres undefined) | inactive |
| CCN1CCN(S(=O)(=O)c2cc(OCC(N)=O)c(C)cc2Cl)CC1 | inactive |
| CCc1ccc2c(c1)c1nc3ccccc3nc1n2CC(=O)OC | inactive |
| C[C@@H]1CN([C@@H](C)CO)C(=O)Cc2cc(NC(=O)CCN3CCOCC3)ccc2O[C@@H]1CN(C)CC1CC1 | inactive |
| Cn1nnnc1SCC(=O)Nc1cccc(NC(=O)C23CC4CC(CC(C4)C2)C3)c1 | inactive |
| C[C@H]1CN([C@@H](C)CO)C(=O)Cc2cc(NC(=O)NC3CCCCC3)ccc2O[C@H]1CN(C)S(=O)(=O)c1ccccc1 | inactive |
| COc1ccc(NC(=O)Nc2cccc3c2O[C@@H](CN(C)S(=O)(=O)c2cn(C)cn2)[C@H](C)CN([C@@H](C)CO)C3=O)cc1 | inactive |
| C[C@@H]1CN([C@H](C)CO)C(=O)c2cc(NS(=O)(=O)c3ccccc3)ccc2O[C@H]1CN(C)C(=O)Nc1ccc2c(c1)OCO2 | inactive |
| Cc1noc(C)c1S(=O)(=O)N(C)C[C@H]1Oc2ccc(NC(=O)CCN3CCOCC3)cc2CC(=O)N([C@H](C)CO)C[C@H]1C | inactive |
| COc1ccc(C#Cc2ccc3c(c2)[C@]2(C(=O)N3)[C@H](c3ccccc3OCCO)N3[C@H](c4ccccc4)[C@H](c4ccccc4)OC(=O)[C@H]3[C@@H]2C(=O)N2CCCCCCC2)cc1 | active |
| CNC[C@H]1Oc2ccc(NC(=O)Nc3ccc4c(c3)OCO4)cc2CC(=O)N([C@H](C)CO)C[C@H]1C | inactive |
| C[C@@H]1CCCCO[C@H](CN(C)C(=O)Nc2ccccc2)[C@H](C)CN([C@H](C)CO)C(=O)c2cc(N(C)C)ccc2O1 | inactive |
| C[C@H](CO)N1C[C@H](C)[C@H](CN(C)C(=O)Nc2ccc3c(c2)OCO3)Oc2ncc(Br)cc2C1=O | inactive |
| C[C@@H]1CCCCO[C@H](CN(C)C(=O)NC2CCCCC2)[C@H](C)CN([C@@H](C)CO)C(=O)c2cc(NC(=O)C3CCCCC3)ccc2O1 | inactive |

| Structure (SMILES) | outcome |
| --- | --- |
| COc1ccc(S(=O)(=O)Nc2ccc3c(c2)CC(=O)N([C@@H](C)CO)C[C@@H](C)[C@@H](CN(C)C)O3)cc1 | inactive |
| C[C@H]1CN([C@@H](C)CO)C(=O)Cc2cc(NC(=O)Nc3ccc4c(c3)OCO4)ccc2O[C@H]1CN(C)CC1CC1 | inactive |
| C[C@@H]1CN([C@@H](C)CO)C(=O)c2cccc(NS(=O)(=O)c3ccc(F)cc3)c2O[C@H]1CN(C)C(=O)NC1CCCCC1 | inactive |
| C[C@H](CO)N1C[C@H](C)[C@H](CN(C)C(=O)c2ccccc2)OCCCC[C@H](C)Oc2ccc(NS(C)(=O)=O)cc2C1=O | inactive |
| C[C@@H]1CCCCO[C@H](CN(C)Cc2ccccc2)[C@@H](C)CN([C@H](C)CO)C(=O)c2cc(NS(=O)(=O)c3ccc(Cl)cc3)ccc2O1 | inactive |
| COc1ccc(NC(=O)Nc2ccc3c(c2)C(=O)N([C@H](C)CO)C[C@H](C)[C@@H](CN(C)S(=O)(=O)c2ccc(OC)cc2)OCCCC[C@H](C)O3)cc1 | inactive |
| C[C@@H]1CN([C@@H](C)CO)C(=O)c2cccc(NC(=O)c3ccncc3)c2O[C@H]1CN(C)S(=O)(=O)c1ccc(F)cc1 | inactive |
| O=C(C1=C[C@H](C2CC2)C[C@H](OCc2ccc(CO)cc2)O1)N1CCN(Cc2ccccc2)CC1 | inactive |
| COc1ccc(CN(C)C[C@H]2Oc3c(NC(=O)c4ccncc4)cccc3C(=O)N([C@H](C)CO)C[C@@H]2C)cc1 | inactive |
| C[C@@H]1CCCCO[C@H](CN(C)C(=O)c2ccccc2)[C@H](C)CN([C@@H](C)CO)C(=O)c2cc(NC(=O)Nc3ccc4c(c3)OCO4)ccc2O1 | inactive |
| C[C@@H]1CN([C@H](C)CO)C(=O)c2cc(NC(=O)NC3CCCCC3)ccc2O[C@H]1CN(C)C(=O)Nc1ccccc1 | inactive |
| C[C@H]1CN([C@@H](C)CO)C(=O)c2cccc(NS(=O)(=O)c3ccccc3)c2O[C@@H]1CN(C)C(=O)Nc1ccc(C(F)(F)F)cc1 | inactive |
| Cc1ccc(-c2cc(C(F)(F)F)n3nc(C(=O)NCCN4CCOCC4)c(Cl)c3n2)cc1 | inactive |
| C[C@@H]1CN([C@H](C)CO)C(=O)Cc2cc(NC(=O)C3CC3)ccc2O[C@H]1CN(C)Cc1ccc(Cl)c(Cl)c1 | active |
| COC(=O)c1c(C)n(CCNc2ccc([N+](=O)[O-])cc2)c2ccc(O)cc12 | inactive |
| O=C(C1=C[C@H](c2ccc(C(F)(F)F)cc2)C[C@H](OCc2ccc(CO)cc2)O1)N1CCN(Cc2ccccc2)CC1 | inactive |
| C[C@@H]1CCCCO[C@@H](CN(C)Cc2ccc(C(=O)O)cc2)[C@H](C)CN([C@@H](C)CO)C(=O)c2cc(NC(=O)Nc3ccc(C(F)(F)F)cc3)ccc2O1 | inactive |
| C[C@H](CO)N1C[C@H](C)[C@H](CN(C)Cc2ccccc2)OCCCC[C@H](C)Oc2ccc(NC(=O)CCC(F)(F)F)cc2C1=O | inactive |
| C[C@H](CO)N1C[C@H](C)[C@H](CN(C)C)Oc2ccc(NC(=O)Cc3ccccc3)cc2CC1=O | inactive |
| O=C1O[C@@H](c2ccccc2)[C@@H](c2ccccc2)N2[C@@H](c3ccccc3OCCO)[C@]3(C(=O)Nc4ccccc43)[C@@H](C(=O)N3CCCCCCC3)[C@H]12 | active |
| C[C@@H]1CCCCO[C@H](CN(C)S(=O)(=O)c2cccs2)[C@H](C)CN([C@@H](C)CO)C(=O)c2cc(NS(=O)(=O)c3cccs3)ccc2O1 | inactive |
| C[C@H]1CN([C@@H](C)CO)C(=O)Cc2cc(NS(C)(=O)=O)ccc2O[C@@H]1CN(C)CC1CC1 | inactive |

| Structure (SMILES) | outcome |
| --- | --- |
| C[C@@H]1CN([C@@H](C)CO)C(=O)c2cc(NS(=O)(=O)c3ccccc3)ccc2O[C@@H](C)CCCCO[C@H]1CN(C)S(=O)(=O)c1cccs1 | inactive |
| Cc1noc(C)c1S(=O)(=O)N(C)C[C@@H]1Oc2ccc(NC(=O)C3CC3)cc2CC(=O)N([C@@H](C)CO)C[C@@H]1C | inactive |
| C[C@H]1CCCCO[C@H](CN(C)C(=O)Nc2ccccc2)[C@@H](C)CN([C@@H](C)CO)C(=O)c2cc(NC(=O)CCC(F)(F)F)ccc2O1 | inactive |
| C[C@H]1CN([C@@H](C)CO)C(=O)c2cccc(NS(=O)(=O)c3ccc(Cl)cc3)c2O[C@H]1CN(C)Cc1ccc2c(c1)OCO2 | inactive |
| C[C@H]1CN([C@@H](C)CO)C(=O)c2cccc(NC(=O)Nc3ccc(C(F)(F)F)cc3)c2O[C@H]1CN(C)C(=O)NC1CCCCC1 | inactive |
| C[C@@H]1CCCCO[C@@H](CN(C)S(=O)(=O)c2ccccc2)[C@H](C)CN([C@H](C)CO)C(=O)c2cc(NC(=O)CCC(F)(F)F)ccc2O1 | inactive |
| CCC(=O)Nc1cccc(NC(=O)COc2ccc(Br)cc2)c1 | inactive |
| C[C@@H]1CC[C@]2(C)[C@H](CC[C@@H](O)[C@]2(C)O)[C@@]1(C)CC(=O)c1ccoc1 | inactive |
| COc1cc([C@H](Cc2ccccc2)NC(C)=O)oc(=O)c1 | inactive |
| CC(C)NC(=O)Nc1ccc2c(c1)C(=O)N([C@@H](C)CO)C[C@H](C)[C@@H](CN(C)C(=O)Nc1ccc(F)cc1)OCCCC[C@H](C)O2 | inactive |
| Cc1noc(C)c1NC(=O)N(C)C[C@H]1OCc2cn(nn2)CCCC(=O)N([C@@H](C)CO)C[C@H]1C | inactive |
| CC(=O)O[C@H]1C[C@@H](OC(C)=O)C(C)(C)C2C[C@@H](O)[C@]3(C)C(CC[C@@]4(C)[C@H](c5ccoc5)OC(=O)C5OC543)[C@]21C (some centres undefined) | inactive |
| C[C@H](CO)N1C[C@H](C)[C@H](CN(C)S(=O)(=O)c2cn(C)cn2)Oc2c(NC(=O)c3ccncc3)cccc2C1=O | inactive |
| Cc1ccc(C)c(S(=O)(=O)NC(C)C(=O)Nc2ccc(Br)cc2F)c1 (centres undefined) | inactive |
| COc1ccc2nc(SCC(=O)Nc3ccc(I)cc3)[nH]c2c1 | inactive |
| COc1ccc(S(=O)(=O)N(C)C[C@@H]2Oc3ccc(NC(=O)CCC(F)(F)F)cc3C(=O)N([C@@H](C)CO)C[C@@H]2C)cc1 | inactive |
| C[C@@H]1CN([C@H](C)CO)C(=O)c2cccc(NC(=O)Nc3cccc4ccccc34)c2O[C@@H]1CN(C)C(=O)Nc1ccc(F)cc1 | inactive |
| O=C(OCC1OC(Oc2ccc(O)cc2COC(=O)C2(O)C(O)CCC(O)C2O)C(O)C(O)C1O)c1ccccc1 (centres undefined) | inactive |
| C[C@H]1CN([C@@H](C)CO)C(=O)c2cc(NC(=O)Nc3ccccc3)ccc2O[C@@H]1CN(C)C(=O)Nc1ccccc1 | inactive |
| C[C@@H]1CN([C@@H](C)CO)C(=O)Cc2cc(NC(=O)Nc3ccc4c(c3)OCO4)ccc2O[C@@H]1CN(C)C(=O)Nc1ccc2c(c1)OCO2 | inactive |
